This is an account of results in PubChem BioAssay.

The nature of this experiment: Plasmodium falciparum growth inhibition, primary screen, strain 3D7, DAPI fluorescence, 100 nL (AID 1184).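 Also: parasites grown inside human red blood cells in medium with human serum.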 The settings on record: P. falciparum 3D7 growth, 3 d, higher = more signal.
As for `C=CCN1C(=O)[C@@]2(O[C@@H](CCO)[C@H]([Si](C)(C)c3ccc(OC)cc3)[C@H]2C)c2cc(NC(=O)[C@H](C)O)ccc21`, the z-score is -2.83. The same measure for `COC(=O)[C@@]1(Cc2ccc(OC)cc2)[C@H]2c3cc(C(=O)N4CCCC4)n(CCF)c3C[C@H]2CN1C(=O)c1ccccc1`: -1.8; for `O=C1N(Cc2ccccc2)c2ccccc2[C@H]2OC(c3ccc(OCCCO)cc3)=N[C@@]12CCS(=O)(=O)c1ccccc1`: -2.56; for `CC(=O)NCCCC[C@@H]1NC(=O)[C@@H]2C[C@H](C(=O)NCCCC[N+](C)(C)C)[C@H](c3cccc(OCCO)c3)N2C1=O`: -0.102. The same measure for `COCCCNC(=O)[C@@]1(Cc2ccccc2I)c2ccccc2C(=O)N(Cc2ccccc2Cl)[C@H]1c1ccc(CO)cc1`: -1.22; for `COCCCNC(=O)[C@@]1(Cc2ccccc2CN=[N+]=[N-])N=C(c2ccc(OCCCO)cc2)O[C@H]1c1ccccc1N=[N+]=[N-]`: -2.22; for `NCCCCCCNC(=O)[C@H]1C[C@H]2C(=O)N3CCC[C@H]3C(=O)N2[C@H]1c1ccc(O)cc1`: 0.0311.

The molecule `C=C(/C(=C/C[C@@H](OC(=O)c1ccncc1)c1cccc(OCCO)c1)c1cc(C(=O)OC)ccc1OC)C(C)C` registered a z-score of -3.13. The same measure for `CN1C(=O)C2C=CC(C(O)COCc3ccccc3)N(Nc3ccccc3)C2C1=O` (configuration not stated): 0.872; for `C=C[C@@H](O)[C@H]1CC(c2ccccc2)=NO1`: 0.99. The same measure for `COC(=O)[C@@]1(Cc2ccc(OC)cc2)[C@H]2c3cc(C(=O)N(C)C)n(CCF)c3C[C@H]2CN1C(=O)c1ccccc1`: -1.65; for `C=CCC(OC(C)=O)[C@@H]1[C@@H](N(Cc2ccc(-c3cccc(C(F)(F)F)c3)o2)C(=O)c2cccc3ccccc23)c2cc(OCCCO)ccc2N1C(=O)c1ccc(-c2ccccc2)cc1` (some centres not stated): -3.
